About 83,000 compounds went through this panel and 20% of them were active in at least one assay; those are over-represented in the sample as a whole.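 Assay: single dose, 48 h. Readout: percent growth (0 = no net growth; negative = cell death). Active: <10.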 Calls of active or inactive are those of the source.
The compounds below were run on MDA-MB-231 breast (assay: NCI-60 one-dose screen, 48 h (100 = growth as untreated, 0 = no growth, -100 = all killed)). Conditions: 10 µM.
For `Cc1ccc(/C=C(\C#N)n2nnc3c(F)cccc32)cc1`, the growth was -18.1% (active). For `O=C(COc1ccc(NC(=O)Nc2ccc(Cl)cc2)cc1)N=Nc1c(O)[nH]c2ccc([N+](=O)[O-])cc12`, the growth was -44.7% (active). For `Cc1ccc(C(=O)NCCCNc2nc(Nc3ccc(N4CCN(C)CC4)cc3)nc3ccsc23)cc1`, the growth was 44.4% (inactive). In the case of `COc1cc(Cn2c(C(F)(F)F)cc3c(Cl)ncnc32)ccn1`, the growth is reported as 10.7% (inactive). With `O=C1CCC(N2Cc3c(NCc4ccc(-c5ccccc5)cc4)cccc3C2=O)C(=O)N1` (stereo unspecified) the growth was 22.2% (inactive). In the case of `O=C(NO)c1ccc(CNc2nc(-c3ccccc3)c3ccccc3n2)cc1`, the growth is reported as -21.8% (active). For `Cc1ccc(NC(=O)c2ccc(-n3c(=O)[nH]c4ccccc4c3=O)cc2)cc1`, the growth was 64.6% (inactive). For `C=C1CC[C@H](C(=C)C)[C@H]2C=C(C)C(=O)C3=C(C(=O)[C@@](C)(O)C3)[C@H]12`, the growth was -70.1% (active). For `Cc1ccc(C(C)C)cc1NC(=O)c1ccccc1O`, the growth was 65.1% (inactive). In the case of `O=C(Nc1ccccc1)Nc1nc2ccccc2s1`, the growth is reported as 79.5% (inactive). In the case of `C=C(C)[C@@H]1CC[C@]2(C)[C@H](CC=C3[C@@H]4CC(C)(C)CC[C@]4(C(=O)N4CCOCC4)CC[C@]32C)[C@@]1(C)CCCN`, the growth is reported as -91.4% (active).

Each compound was assayed on RXF 393 renal in the same assay as above. Conditions: 10 µM.
For `Cc1cccc2cc(-c3cc(-c4ccccc4)nc(=S)[nH]3)c(Cl)nc12`, the growth was 78.9% (inactive). For `Cc1ccc(/C=C(\C#N)n2nnc3c(F)cccc32)cc1`, the growth was -4.78% (active). In the case of `COc1ccc2nc(Cl)c(-c3cc(-c4ccccc4)nc(=S)[nH]3)cc2c1`, the growth is reported as 46.2% (inactive). In the case of `Cc1ccc(C(=O)Nc2ccc(-n3c(C)nc4c(cnn4-c4ccccc4)c3=O)cc2)cc1`, the growth is reported as 87.9% (inactive). With `Cc1ccc(-c2ccc(SCC(=O)Nc3ccc(Cl)c(C(F)(F)F)c3)nn2)cc1` the growth was -32.5% (active). With `O=C(COc1ccc(NC(=O)Nc2ccc(Cl)cc2)cc1)N=Nc1c(O)[nH]c2ccc([N+](=O)[O-])cc12` the growth was 73.1% (inactive). With `Cc1nn(-c2ccccc2)c2ncn(CC(=O)N/N=C/c3c[nH]c4ccccc34)c(=O)c12` the growth was 89.5% (inactive). In the case of `S=c1nc(-c2ccccc2)cc(-c2cc3ccccc3nc2Cl)[nH]1`, the growth is reported as 91.2% (inactive). In the case of `Cc1ccc(C(=O)NCCCNc2nc(Nc3ccc(N4CCN(C)CC4)cc3)nc3ccsc23)cc1`, the growth is reported as -53.1% (active). In the case of `COc1ccc2nc(Cl)c(-c3cc(-c4ccccc4)nc(N)n3)cc2c1`, the growth is reported as -19.8% (active). For `COc1cc(Cn2c(C(F)(F)F)cc3c(Cl)ncnc32)ccn1`, the growth was 32.9% (inactive). `O=c1nc(-c2ccccc2)cc(-c2cc3ccccc3nc2Cl)[nH]1` was tested, and the growth was -16.1% (active). With `Cc1nc2c(cnn2-c2ccccc2)c(=O)n1-c1ccc(NC(=O)c2ccc(F)cc2)cc1` the growth was 79.1% (inactive). With `O=C(c1ccc([N+](=O)[O-])c([N+](=O)[O-])c1O)n1[nH]c(=O)c2ccccc2c1=O` the growth was 66.7% (inactive). `Cc1ccc(-c2cc(-c3cc4ccccc4nc3Cl)[nH]c(=S)n2)cc1` was tested, and the growth was 28.1% (inactive). With `COc1ccc2nc(Cl)c(-c3cc(-c4ccccc4)nc(=O)[nH]3)cc2c1` the growth was 58.5% (inactive). In the case of `Cc1ccc(NC(=O)c2ccc(-n3c(=O)[nH]c4ccccc4c3=O)cc2)cc1`, the growth is reported as 54.3% (inactive). In the case of `Nc1nc(-c2ccccc2)cc(-c2cc3ccccc3nc2Cl)n1`, the growth is reported as 85.2% (inactive). `C=C1CC[C@H](C(=C)C)[C@H]2C=C(C)C(=O)C3=C(C(=O)[C@@](C)(O)C3)[C@H]12` was tested, and the growth was -82.7% (active). `Cc1cccc2cc(-c3cc(-c4ccccc4)nc(=O)[nH]3)c(Cl)nc12` was tested, and the growth was 88.3% (inactive). With `Cc1ccc(C(C)C)cc1NC(=O)c1ccccc1O` the growth was 57.3% (inactive). In the case of `O=C(Nc1ccccc1)Nc1nc2ccccc2s1`, the growth is reported as 110% (inactive). `NC1=NC(c2ccccc2Cl)N=C(Nc2nn[nH]n2)N1` (stereo unspecified) was tested, and the growth was 113% (inactive). `C=C(C)[C@@H]1CC[C@]2(C)[C@H](CC=C3[C@@H]4CC(C)(C)CC[C@]4(C(=O)N4CCOCC4)CC[C@]32C)[C@@]1(C)CCCN` was tested, and the growth was -90.9% (active). With `Cc1ccc(-c2cc(-c3cc4ccccc4nc3Cl)[nH]c(=O)n2)cc1` the growth was -33.9% (active). In the case of `O=C1Nc2cc(Cl)ccc2/C1=C/c1cccc(OCc2ccccc2)c1`, the growth is reported as -3.3% (active). `O=C1Nc2ccc(Cl)cc2/C1=C/c1cccc(OCc2ccccc2)c1` was tested, and the growth was -0.942% (active). With `O=C1Nc2ccc(Cl)cc2/C1=C/c1ccc(OCc2ccc(Br)cc2F)cc1` the growth was 1.46% (active). For `O=c1[nH]n(C(=S)N/N=C/c2ccc(F)cc2)c(=O)c2ccccc12`, the growth was 57.3% (inactive). In the case of `O=C1Nc2cc(Cl)ccc2/C1=C/c1ccc(OCc2ccc(Br)cc2F)cc1`, the growth is reported as -77.4% (active). `CN1CCc2c(sc3ncnc(N/N=C/c4cn(-c5ccccc5)nc4-c4ccc(Br)cc4)c23)C1` was tested, and the growth was 83.6% (inactive). `COc1ccc(C=CC(=O)c2ccc(-n3c(C)nc4c(cnn4-c4ccccc4)c3=O)cc2)cc1` was tested, and the growth was 84.4% (inactive). With `O=C1Nc2cc(Cl)ccc2/C1=C/c1cccc(OCc2ccc(Br)cc2F)c1` the growth was -15.1% (active). `O=C1Nc2ccc(F)cc2/C1=C/c1cccc(OCc2ccccc2)c1` was tested, and the growth was -15.9% (active). In the case of `O=C(CSc1ccc(-c2ccc(Cl)cc2)nn1)Nc1ccc(Cl)c(C(F)(F)F)c1`, the growth is reported as 71.1% (inactive).

Reference: PubChem BioAssay (NCI)
